Compounds without any hit were thinned out: in the full panel of roughly 83,000, 20% have a hit.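 Note: values are percent growth. 100 is the growth of untreated cells, values between 100 and 0 indicate rising inhibition; between -100 and 0 indicates cell death.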 A number with no mark means an inactive call. Activity calls are given as the source filed them. The calls were made as follows: active = growth percent below 10; inactive = the rest.
Columns and labels:
Test in all cases: NCI-60 one-dose screen, 48 h (100 = growth as untreated, 0 = no growth, -100 = all killed)
Details in all cases: 10 µM unless noted
SK-MEL-2 melanoma = system: SK-MEL-2 melanoma
EKVX NSCLC = system: EKVX NSCLC
SN12C renal = system: SN12C renal
UO-31 renal = system: UO-31 renal
TK-10 renal = system: TK-10 renal
ACHN renal = system: ACHN renal
A498 renal = system: A498 renal
CCRF-CEM leukemia = system: CCRF-CEM leukemia
MOLT-4 leukemia = system: MOLT-4 leukemia
SR leukemia = system: SR leukemia
RPMI-8226 leukemia = system: RPMI-8226 leukemia
OVCAR-8 ovarian = system: OVCAR-8 ovarian
OVCAR-5 ovarian = system: OVCAR-5 ovarian
OVCAR-4 ovarian = system: OVCAR-4 ovarian
SK-OV-3 ovarian = system: SK-OV-3 ovarian
IGROV1 ovarian = system: IGROV1 ovarian
OVCAR-3 ovarian = system: OVCAR-3 ovarian
HS 578T breast = system: HS 578T breast
NCI/ADR-RES ovarian = system: NCI/ADR-RES ovarian
CAKI-1 renal = system: CAKI-1 renal

Compound	growth (SK-MEL-2 melanoma)	growth (EKVX NSCLC)	growth (SN12C renal)	growth (UO-31 renal)	growth (TK-10 renal)	growth (ACHN renal)	growth (A498 renal)	growth (CCRF-CEM leukemia)	growth (MOLT-4 leukemia)	growth (SR leukemia)	growth (RPMI-8226 leukemia)	growth (OVCAR-8 ovarian)	growth (OVCAR-5 ovarian)	growth (OVCAR-4 ovarian)	growth (SK-OV-3 ovarian)	growth (IGROV1 ovarian)	growth (OVCAR-3 ovarian)	growth (HS 578T breast)	growth (NCI/ADR-RES ovarian)	growth (CAKI-1 renal) [%]
O=C(CSc1nnc(-c2cc(-c3ccc(Cl)cc3)nc3ccccc23)n1-c1ccccc1)Nc1ccc(Cl)cc1	105%	94.8%	90.5%	77.6%	132%	106%	88.2%	98.5%	84.1%	78.6%	102%	98.3%	102%	108%	94.6%	97.8%	106%	109%	99.4%	–
COc1ccc(/C=N/NC(=O)Cn2nnc3ccccc32)cc1	100%	101%	86.6%	77.8%	111%	94.6%	–	106%	93%	96%	101%	96.7%	104%	115%	95.5%	95.9%	95%	–	104%	90.4
Cc1nc2c(c(-c3ccccc3)n1)Cc1c(ccc3ccccc13)O2	112%	128%	102%	69.8%	106%	90.8%	79.1%	96.5%	97%	107%	87%	95.1%	93.1%	99.4%	96.4%	118%	99.1%	83.3%	98%	–
Cc1nn(C)c2ncnc(Nc3ccccc3Br)c12	100%	60.6%	98.8%	96.8%	97%	106%	71.4%	93.3%	95.9%	84.8%	95.2%	106%	99.6%	109%	99%	105%	108%	101%	107%	–
C/C(=N\NC(=O)c1ccc(C(C)(C)C)cc1)c1ccc(O)cc1O	42.8%	22%	33.7%	16.8%	40.5%	16.5%	42.3%	14.5%	18.2%	19.2%	28.5%	22.9%	39.9%	15%	27.7%	23.8%	6.18% (active)	59.8%	10.3%	–
O=C(O)c1nn(-c2ccc(Cl)cc2)nc1N1CCCC1	102%	88.3%	101%	79.9%	133%	99.4%	74.3%	100%	97.5%	99%	101%	96%	94.9%	91.2%	97.2%	93%	105%	97%	99.5%	–
C#CCOc1ccc(C2=NN(CCCC)C3N=C(Cl)c4ncn(CCCC)c4N23)cc1OCC#C (configuration not stated)	101%	85.2%	91.4%	62.5%	97.8%	87.4%	73%	78.2%	65.3%	79.1%	85.2%	85.9%	93.6%	86.2%	92.3%	99.2%	97.2%	80.6%	83%	–
CC(C)(C)n1cc(-c2ccnc(NCCNS(=O)(=O)c3cccc4ccccc34)c2)c(-c2cccc(O)c2)n1	81.7%	69.8%	72.5%	70.2%	97.2%	70.1%	73.1%	60.1%	53.4%	30.1%	27.4%	65.9%	84.4%	80.1%	81.9%	87%	91%	84.6%	77%	–
Oc1ccc(C(c2ccc(O)cc2)c2ccc(Cl)cn2)cc1	72.7%	15.8%	6.15% (active)	64.8%	-3.31% (active)	15.7%	-1.72% (active)	70.2%	98.3%	90%	98.2%	-11.1% (active)	72.7%	-14.8% (active)	86.8%	28.9%	-34.5% (active)	-29.9% (active)	-36.1% (active)	–
FC(F)(F)c1cccc(-c2nnn(Cc3cc(-c4cccc(Cl)c4)no3)n2)c1	114%	115%	101%	85.7%	109%	107%	103%	96.1%	107%	96.2%	102%	101%	101%	116%	98.8%	104%	114%	107%	108%	–
O=C1C(Nc2ccc(Br)cc2)=C(I)C(=O)c2ncccc21	79.2%	77.6%	1.34% (active)	-38.4% (active)	70.7%	-20.1% (active)	96%	8.63% (active)	-2.02% (active)	4.58% (active)	6.59% (active)	2.71% (active)	73.5%	-95.6% (active)	83.9%	-56.7% (active)	-85.3% (active)	40.7%	1.39% (active)	–
CCCN1C(=O)N(CCC)C2C1NC(=S)N2/N=C/C=C/c1ccccc1OC (configuration not stated)	49.6%	51.5%	38.3%	39.5%	57.3%	41.4%	–	10.1%	27.6%	22%	19%	12.2%	26.7%	55.2%	34.9%	30.6%	-20.9% (active)	9.95% (active)	9.94% (active)	26.6
O=C1OCC2=C1C(c1cccc(F)c1)c1cc3c(cc1N2CCO)CCC3 (configuration not stated)	27%	40.9%	26.7%	37.8%	57.5%	22.8%	–	5.27% (active)	11.4%	12.3%	23.3%	13.5%	36.2%	48.8%	32.8%	23.5%	-24.9% (active)	41.2%	13.3%	32.5
COc1ccc2c(O)cc3c(c2c1)[C@H](CCl)CN3C(=O)c1cc2cc(NC(=O)CCN3CCOCC3)ccc2[se]1	-84.3% (active)	-59.3% (active)	-88.1% (active)	-46.9% (active)	-32.2% (active)	-1.81% (active)	-90.9% (active)	76%	74.2%	52.5%	79.7%	-98.1% (active)	-44.6% (active)	-25.4% (active)	-42% (active)	-60.1% (active)	-7.3% (active)	5.52% (active)	-34.4% (active)	–
CCCCC#Cc1c(I)n(C2OC(CO[Si](C)(C)C(C)(C)C)C3OC(C)(C)OC32)c(=O)[nH]c1=O (configuration not stated)	55.6%	92.2%	85.1%	56.1%	68.9%	72.5%	99.1%	8.63% (active)	4.72% (active)	-5.46% (active)	-46.9% (active)	85.7%	82.5%	70.3%	98.8%	83.8%	42.7%	100%	84.5%	–
COc1cc(/C=C/C(=O)c2ccc(-n3cc(CN4CCN(c5cc6c(cc5F)c(=O)c(C(=O)O)cn6C5CC5)CC4)nn3)cc2)cc(OC)c1OC	102%	80.8%	58.8%	65.4%	97.8%	93.4%	–	34.6%	–	21.3%	6.02% (active)	80.7%	92.7%	96.7%	79%	79.4%	84.9%	71.2%	85.6%	68.7

From PubChem BioAssay (NCI)
